Measured values published in PubChem BioAssay (NCI).
The panel holds about 83,000 compounds, 20% with a hit somewhere; the sample as a whole holds those more often.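 Percent growth is the endpoint: 0 to 100 indicates growth inhibition (40 means 60% inhibition), 0 means no net growth, and negative values indicate cell death.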 Values without a mark were called inactive. The source made the active and inactive calls. How the source made its calls: active means growth percent below 10; inactive means the rest.

Tests used:
Experiment in all cases: NCI-60 one-dose screen, 48 h (100 = growth as untreated, 0 = no growth, -100 = all killed)
Settings in all cases: 10 µM unless noted
NCI-H23 lung = system: NCI-H23 lung
NCI-H226 lung = system: NCI-H226 lung
NCI-H322M lung = system: NCI-H322M lung
HOP-62 NSCLC = system: HOP-62 NSCLC
NCI-H460 lung = system: NCI-H460 lung
NCI-H522 lung = system: NCI-H522 lung
A549/ATCC NSCLC = system: A549/ATCC NSCLC
786-0 renal = system: 786-0 renal
COLO 205 colon = system: COLO 205 colon
DU-145 prostate = system: DU-145 prostate
MALME-3M melanoma = system: MALME-3M melanoma
MDA-MB-231 breast = system: MDA-MB-231 breast
RXF 393 renal = system: RXF 393 renal
SF-268 CNS = system: SF-268 CNS
SF-295 CNS = system: SF-295 CNS
SF-539 CNS = system: SF-539 CNS
UACC-257 melanoma = system: UACC-257 melanoma
M14 melanoma = system: M14 melanoma
K-562 leukemia = system: K-562 leukemia

SMILES	growth (NCI-H23 lung)	growth (NCI-H226 lung)	growth (NCI-H322M lung)	growth (HOP-62 NSCLC)	growth (NCI-H460 lung)	growth (NCI-H522 lung)	growth (A549/ATCC NSCLC)	growth (786-0 renal)	growth (COLO 205 colon)	growth (DU-145 prostate)	growth (MALME-3M melanoma)	growth (MDA-MB-231 breast)	growth (RXF 393 renal)	growth (SF-268 CNS)	growth (SF-295 CNS)	growth (SF-539 CNS)	growth (UACC-257 melanoma)	growth (M14 melanoma)	growth (K-562 leukemia)
CCc1c(C)c2ccc(O)c(-c3cc(-c4ccccc4)c(C#N)c(=O)[nH]3)c2oc1=O	89%	83.8%	95%	89.4%	112%	109%	90%	105%	115%	96.7%	107%	72.6%	99.2%	108%	97.4%	113%	123%	102%	
CNC(=O)c1c(NC(=O)c2cccc(C(F)(F)F)c2)sc2c1CCC(=O)C2	-1.79% (active)	1.92% (active)	15.4%	13.6%	10%	-28.3% (active)	13.6%	13.3%	-31.7% (active)	23.9%	-28.9% (active)	-41.2% (active)	-18.9% (active)	21.7%	-10.4% (active)	-30% (active)	-11% (active)	-10.9% (active)	
CC1(C)CN(CCNc2nccc(-c3c(-c4cccc(O)c4)nc4sccn34)n2)S(=O)(=O)N1	70%	87.5%	54.2%	89.1%	50.6%	65.1%	117%	50.6%	32.1%	67.9%	5.36% (active)	53.8%	57.1%	84%	92.9%	87.2%	46.8%	-1.68% (active)	
CCCCCCCCCCCCNC(=O)N[C@H](C(=O)N[C@H]1/C=C/CCNC(=O)/C=C/[C@H](C)NC1=O)C(C)C	-42.8% (active)	-87% (active)	3.54% (active)	-65.1% (active)	2.24% (active)	-21.7% (active)	10.5%	-37.7% (active)	-51.3% (active)	6.45% (active)	-1.82% (active)	-44.7% (active)	-98.8% (active)	-44.9% (active)	-37.4% (active)	-49.4% (active)	49.9%	-82% (active)	
CCOC(=O)c1ccc2c(c1)[n+](=O)c(C(=O)c1ccc3ccccc3c1)c(C(F)(F)F)n2[O-]	-88.4% (active)	-93.7% (active)	67.2%	-93.8% (active)	-100% (active)	-80.1% (active)	-26.4% (active)	-100% (active)	-100% (active)	-100% (active)	-69.1% (active)	-99.4% (active)	-71.2% (active)	-88.8% (active)	-84.8% (active)	-100% (active)	-71.7% (active)	-100% (active)	
COc1ccccc1/C=C/C(=O)CCC(=O)O	106%	104%	101%	96.2%	111%	103%	108%	96.7%	120%	108%	101%	114%	127%	111%	105%	97.5%	115%	99.8%	
CCN(CCC#N)c1ccccc1	106%	100%	106%	101%	107%	109%	108%	99.7%	132%	113%	100%	89.9%	122%	115%	102%	96.5%	119%	109%	
Cc1nn(-c2cccc(Cl)c2)c(C)c1N=Nc1ccc(Br)cc1	96.9%	101%	102%	86.9%	103%	68.6%		89.7%	102%	101%	95.1%	93.1%	110%	96.5%	91.8%	90.7%	53.2%	95.6%	89.2%
CC(=O)OC[C@H]1O[C@@H](n2c(=O)cc(N)[nH]c2=O)C(OC(C)=O)[C@@H]1OC(C)=O (some centres not stated)	98.5%	90.6%	105%	95%	107%	100%		102%	115%	108%	98.4%	107%	104%	97.9%	94.2%	98%	98%	91.3%	108%
COc1cc(C2CC(c3ccccc3)=NN2C=O)ccc1Oc1nc2c(c(=O)n(C)c(=O)n2C)n1C (configuration not stated)	79%	79%	55.4%	102%	91.3%	91.7%		98.1%	105%	59%	77.9%	71.9%	90.9%	56.3%	62.2%	117%	-27.3% (active)	69.9%	74.3%
CC(=O)CC(c1ccc([N+](=O)[O-])cc1)c1c(O)c2ccccc2oc1=O (configuration not stated)	106%	93.9%	98.7%	102%	104%	97.3%		95.4%	112%	106%	98.3%	95.9%	108%	99%	104%	97.1%	120%	102%	104%
Fc1cc(-c2cnc3nonc3n2)c(Cl)cc1Cl	94.2%	111%	94.1%	98.3%	106%	-72.3% (active)		79.3%	60.2%	85.3%	41.1%	83.4%	93%	90.9%	99.4%	110%	96%	76.8%	28.9%
CCCCCCCC/C=C/CCCCCCCC1=NC(C)(C)CN1C(C)C	-2.44% (active)	61.4%	76.8%	-79.6% (active)	-45.9% (active)	-57.6% (active)	15.7%		-67.3% (active)	21.9%	-19.5% (active)	-9.32% (active)	-68.1% (active)	4.16% (active)	6.07% (active)	8.28% (active)	11.1%	-75.3% (active)	-54.5% (active)
N=C(N)c1ccc(NCCNc2ccc(C(=N)N)cc2)cc1	85.9%	62.6%	95.5%	121%	50.3%	92.9%		117%	142%	106%	100%	87.3%	98.3%	113%	66.3%	84.7%	62.3%	125%	82.1%
CCOC(=O)Nc1ccc2nc(N3CCCCCC3)sc2c1	47.9%	54.3%	46.2%	33.2%	17.1%	-12.7% (active)	32%	40.2%	-7.85% (active)	22.4%	38.9%		14.4%	49%	23.5%	-1.3% (active)	64.3%	19.5%	
OC(CCCCCCCCC(O)CN1CCc2ccccc2C1)CN1CCc2ccccc2C1 (configuration not stated)	101%	99.9%	87.5%	103%	108%	105%		94.7%	101%	108%	97.5%	98%	110%	102%	83.2%	101%	98.5%	109%	97.3%
COCc1nc(NS(=O)(=O)c2ccc(N)cc2)nc(C)c1Br	97.1%	98.2%	99%	91%	106%	76.7%		100%	108%	116%	94.6%	106%	101%	109%	93.6%	100%	104%	101%	98%
O=c1nc(-c2ccccc2)c2cc(-c3ccc(N4CCOCC4)cc3)ccc2[nH]1	86.3%	72.1%	68.9%	73.7%	79.7%		64.3%	78.6%	82.5%	79.7%	98.4%	78.4%	73.4%	94.3%	88.6%	94.9%	71.6%	92.3%	71.8%
Clc1ccccc1CNc1c2ccccc2nc2ccccc12	21.6%	38.9%	27%	40.9%	8.83% (active)	28.5%		24.5%	0.525% (active)	31.8%	19%	29%	15%	46.6%	21.7%	6.15% (active)	44.3%	18.1%	5.33% (active)
COc1ccc(/C=C/C(=O)CCC(=O)O)cc1OC	109%	102%	97.4%	91.4%	111%	93.2%		95.3%	106%	111%	102%	119%	116%	107%	104%	101%	105%	101%	
C#Cc1cccc(Nc2nc3cc([N+](=O)[O-])ccc3nc2Nc2ccc(O)cc2)c1	9.92% (active)	50.3%	16.8%	21.4%	-24% (active)	-53.6% (active)		-11.7% (active)	-49.9% (active)	23.3%	51.2%	-48.2% (active)	54.8%	27.3%	1.66% (active)	21.8%	25.9%	-52.5% (active)	-30% (active)
CCCCCCCCCCCCCCCC1=NC(C)(C)CN1C(C)C	0.554% (active)	-5.35% (active)	34.6%	-77.4% (active)	-53.7% (active)	-68.1% (active)	-57.2% (active)		-64.6% (active)	7.67% (active)	-49% (active)	-62.2% (active)	-68.9% (active)	-55.2% (active)	-48.1% (active)	-79.6% (active)	-31.2% (active)	-71.4% (active)	-50.3% (active)
COc1cc(/C=N/NC(=O)Cn2c(-c3ccc(C)o3)nc3ccccc32)ccc1OCc1ccccc1	91.1%	84.4%	85.7%	89.8%	91.5%	73.6%		99%	102%	105%	115%	78.7%	85.6%	76.1%	91.7%	103%	89.5%	85.2%	65.5%
